# Assay results as given in PubChem BioAssay AID1851 (National Center for Advancing Translational Sciences (NCATS), 2009).
# Among all 16,000 compounds or so, about 4,000 (25%) were called active. About 26% were inconclusive and are not listed. These entries were drawn from the full list. A number with no mark means an inactive call. Calls come from the whole dose curve; as a rule, active = well fitted curve in the direction sought with a large enough effect; inconclusive = small, poorly fitted or top-dose-only effect, or effect the other way; inactive = no such curve, though single readings can be large or run the other way.
# Target: Cytochrome P450 2C9 (Homo sapiens) (UniProt P11712)
# Sequence (P11712 whole entry, looked up): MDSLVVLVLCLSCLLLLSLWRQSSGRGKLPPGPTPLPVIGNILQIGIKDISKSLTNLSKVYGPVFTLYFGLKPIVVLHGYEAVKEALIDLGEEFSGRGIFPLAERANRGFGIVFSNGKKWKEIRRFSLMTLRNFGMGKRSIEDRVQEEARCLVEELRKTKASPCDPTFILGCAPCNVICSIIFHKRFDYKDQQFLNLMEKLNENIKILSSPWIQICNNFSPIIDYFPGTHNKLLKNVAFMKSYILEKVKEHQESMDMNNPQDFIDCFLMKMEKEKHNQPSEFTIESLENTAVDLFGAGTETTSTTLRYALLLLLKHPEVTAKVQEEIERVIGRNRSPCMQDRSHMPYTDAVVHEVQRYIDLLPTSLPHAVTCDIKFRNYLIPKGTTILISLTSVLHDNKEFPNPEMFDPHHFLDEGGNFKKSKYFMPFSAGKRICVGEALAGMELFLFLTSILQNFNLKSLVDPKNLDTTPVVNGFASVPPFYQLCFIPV
# Assay: Cytochrome panel assay with activity outcomes
# Conditions: recombinant CYP, pro-luciferin dealkylation, luminescence, p450-cyp2c9; series mostly up to 57.1 µM
# % is set by controls: 0 for no effect and ±100 for the full control effect.
SMILES,AC50,"activity, negative = inhibition"
CNc1ccnc(-c2ccccc2OC)n1,,-17.5% [at 2.29 µM]
CN1C(=O)CC[C@@H]1c1cccnc1,inactive,
COc1cc(C=O)ccc1OCCOCCOc1ccccc1Cl,12.6 µM (active),
Clc1ncccc1-c1nc2ccccc2n1Cc1ccccc1,15.8 µM (active),
Cc1c(CC(C)(C)C(=O)O)n(Cc2ccc(Cl)cc2)c2ccc(F)cc12,inactive,
O=C(O)C1CCC(=O)N(C2CC2)C1c1ccccc1 (centres undefined),inactive,
O=C(NCCNC[C@@H](O)COc1ccc(O)cc1)N1CCOCC1,inactive,
CS(=O)(=O)c1ccc([C@H](O)[C@H](CO)NC(=O)C(Cl)Cl)cc1,inactive,
C[C@](N)(COP(=O)(O)O)C(=O)O,inactive,
CN(C)C(=O)c1ccc(-c2nc(NCc3ccccc3)c3ccccc3n2)cc1,,-4.46% [at 2.29 µM]
COc1ccc(S(=O)(=O)N2CC3C4C=CC(C4)C3C2)cc1 (centres undefined),14.1 µM (active),
CCOC(=O)c1ccccc1NC(=O)/C(C)=C/C(=O)O,inactive,
C[C@@H](CCC(=O)O)C(=O)O,,3.2% [at 11.4 µM]
CC(C)N=c1scc(-c2ccco2)n1/N=C/c1ccc(O)c(O)c1,11.2 µM (active),
O=C(Cc1ccccc1)N/N=C\c1ccc(Br)o1,12.6 µM (active),
CN(C)c1nc(N)c(C(=O)N=C(N)N)nc1Cl,inactive,
CCC(=O)c1ccc(OCC(O)CN(CCc2ccccc2)Cc2ccccc2)cc1 (centres undefined),3.16 µM (active),
COc1ccc(Oc2ncc3nc(C)c(=O)n(C)c3n2)cc1,inactive,
COc1ccc(S(=O)(=O)N2CCC(N3CCCCC3)CC2)cc1,inactive,
COC(=O)[C@@]1(Cc2ccc(F)cc2)[C@@H]2[C@@H](CC(=O)[C@H]2CC(=O)C(=O)N(C)C)CN1C(=O)c1ccccc1,20 µM (active),
COc1ccc(-n2c(=O)cnc3cnc(Oc4cccc(Cl)c4)nc32)cc1,inactive,
CC(C)CC(=O)N[C@H](C(=O)N[C@H](C(=O)N[C@@H](CC(C)C)[C@H](O)CC(=O)N[C@@H](C)C(=O)N[C@@H](CC(C)C)[C@H](O)CC(=O)O)C(C)C)C(C)C,,0.404% [at 25.6 µM]
COC(=O)c1cc(OC)c(OC)cc1NC(=S)N1CCCCC1,inactive,
CCOC(=O)c1sc2nc3c(cc2c1N)COC(C)(CC)C3 (centres undefined),10 µM (active),
CCCC(=O)N1c2ccccc2C(N(C(C)=O)c2ccccc2)CC1C (centres undefined),3.98 µM (active),
COc1ccc(Cn2nnnc2C(c2ccccc2Cl)N2CCC(C(N)=O)CC2)cc1 (centres undefined),15.8 µM (active),
Fc1ccc(Cn2c(SCc3ccc(F)c(F)c3)nnc2C(F)(F)F)cc1,15.8 µM (active),

SMILES,AC50,"activity, negative = inhibition"
COC(=O)C1CSC(C(=O)OC)N1C(=O)Nc1ccccc1 (centres undefined),inactive,
O=C(O)C1(C(=O)O)CCN(S(=O)(=O)c2ccccc2)CC1,,-9.03% [at 11.4 µM]
CC(C)C12CN3CC(C(C)C)(CN(C1)C3c1ccco1)C2=O (centres undefined),inactive,
CCOC(=O)c1sc(NC(=O)CSc2nc(C)cc(C)c2C#N)c(C#N)c1C,1 µM (active),
CC(C)=NNc1ncnc2nc[nH]c12,,-11.9% [at 11.4 µM]
COCCn1c(=O)c(-c2cn(C)c3ccccc23)nc2cnc(N3CCNCC3)nc21,inactive,
CC(C)N(C(=O)CSc1nc2ccccc2n1-c1ccccc1)C(C)C,15.8 µM (active),
CN1CCN2c3ncccc3Cc3ccccc3C2C1 (centres undefined),0.0501 µM (active),
CCCc1nnc(SCC(=O)N2CCCC(C)C2)n1CC1CCCO1 (centres undefined),inactive,
CCN(CC)CCCN(Cc1cc2ccc(C)c(C)c2[nH]c1=O)C(=O)NC1CCCCC1,inactive,
Cc1ccc(Sc2nc(-c3ccccc3)ccc2C#N)cc1,7.94 µM (active),
CCN(CC)C(=O)C1CC(=O)N(c2ccc(OC)cc2)C1c1ccc(OC)cc1 (centres undefined),inactive,
CO[C@H]1COC(=O)C/C=C\[C@@H](C)[C@H](OC)COC(=O)[C@H]2CCCN2C(=O)C/C=C\[C@@H]1C,,12.3% [at 11.4 µM]
COc1ccccc1-c1cc(-n2ccnc2)ncn1,,-8.14% [at 2.29 µM]
CO[C@H]1COC(=O)C/C=C\[C@H](C)[C@@H](OC)COC(=O)[C@H](Cc2ccccc2)NC(=O)C/C=C\[C@@H]1C,,-2.12% [at 11.4 µM]
c1ccc(-c2cccc(N3CC[C@@]4(CCCNC4)C3)c2)cc1,inactive,
O=C(O)CSCCc1ccccc1,,29.1% [at 11.4 µM]
COc1ccc(C(=O)/C=C(/C)N(C)C)cc1,inactive,
S=C1NCN2CCN(CC2)CNC(=S)C(=S)NCN2CCN(CC2)CNC1=S,,-2.75% [at 11.4 µM]
O=C(NNC(=O)c1ccncc1)c1ccncc1,,0.511% [at 11.4 µM]
O=C(O)c1cccnc1Nc1cccc(C(F)(F)F)c1,,-12.1% [at 25.6 µM]
COc1cc2c(cc1OC)C(C(=O)N1CCOCC1)C(c1cccs1)N(C)C2=O (centres undefined),inactive,
Cc1ccccc1OCC(=O)OC1CCN(C)CC1,inactive,
O=C(NC1CCCCC1)C1CC=CCC1C(=O)OCC(Cl)=C(Cl)Cl (centres undefined),1.41 µM (active),
COc1ccc(N2C(=O)c3ccccc3NC2c2ccc(OC)c(CSc3ccccn3)c2)cc1 (centres undefined),1.12 µM (active),
O=C(O)[C@H](CCc1ccccc1)N1C(=O)c2ccccc2C1=O,,-7.78% [at 11.4 µM]
CCC(=O)Nc1ccc(/C(C)=N\NS(=O)(=O)c2ccc(C)cc2)cc1,2.24 µM (active),
